# Reference: PubChem BioAssay AID1159580 (chemical genetic matrix, 2015)
# Among all 5,500 compounds or so, about 2,000 (36%) were called active. Inconclusive results (about 18%) are left out. This is one part of the list. A number with no mark means an inactive call. No stated cut-off is given here; in the data, active means normalized growth mostly below about 0.91 (no sharp cut-off); inconclusive means no clear call, values can overlap the other calls; inactive means mostly above about 0.92.
# Experiment: chemical genetic growth profiling, strain panel (AID 1159580);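 further: tested at 20 µM; growth read once vehicle control cultures reached saturation at 30 °C; 1 = growth at the plate median or of vehicle wells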
# Details: S. cerevisiae deletion strains, growth OD
# [1] = locus YAR019C, strain CDC15, stronger effect = lower value
# [2] = locus YBL105C, strain PKC1, stronger effect = lower value
# [3] = locus YBR135W, strain CKS1, stronger effect = lower value
# [4] = locus YBR136W, strain MEC1, stronger effect = lower value
# [5] = locus YBR160W, strain CDC28, stronger effect = lower value
# [6] = locus YDL017W, strain CDC7, stronger effect = lower value
# [7] = locus YDL028C, strain MPS1, stronger effect = lower value
# [8] = locus YDL101C, strain DUN1, stronger effect = lower value
# [9] = locus YDL108W, strain KIN28, stronger effect = lower value
# [10] = locus YDL132W, strain cdc53, stronger effect = lower value
# [11] = locus YDL214C, strain PRR2, stronger effect = lower value
# [12] = locus YDR052C, strain DBF4, stronger effect = lower value
# [13] = locus YDR054C, strain cdc34, stronger effect = lower value
# [14] = locus YDR226W, strain ADK1, stronger effect = lower value
# [15] = locus YDR477W, strain SNF1, stronger effect = lower value
# [16] = locus YER123W, strain YCK3, stronger effect = lower value
# [17] = locus YER133W, strain GLC7, stronger effect = lower value
# [18] = locus YFL009W, strain cdc4, stronger effect = lower value
# [19] = locus YFL029C, strain CAK1, stronger effect = lower value
# [20] = locus YFR003C, strain YPI1, stronger effect = lower value
# [21] = locus YFR019W, strain FAB1, stronger effect = lower value
# [22] = locus YFR028C, strain CDC14, stronger effect = lower value
# [23] = locus YGR040W, strain KSS1, stronger effect = lower value
# [24] = locus YGR052W, strain FMP48, stronger effect = lower value
# [25] = locus YGR092W, strain DBF2, stronger effect = lower value
# [26] = locus YHR030C, strain SLT2, stronger effect = lower value
# [27] = locus YHR079C, strain IRE1, stronger effect = lower value
# [28] = locus YHR082C, strain KSP1, stronger effect = lower value
# [29] = locus YHR205W, strain SCH9, stronger effect = lower value
# [30] = locus YIL147C, strain SLN1, stronger effect = lower value
# [31] = locus YJL095W, strain BCK1, stronger effect = lower value
# [32] = locus YJL128C, strain PBS2, stronger effect = lower value
# [33] = locus YJL157C, strain FAR1, stronger effect = lower value
# [34] = locus YJR016C, strain ILV3, stronger effect = lower value
# [35] = locus YJR066W, strain TOR1 (second series), stronger effect = lower value
# [36] = locus YJR066W, strain TOR1, stronger effect = lower value
# [37] = locus YKL048C, strain ELM1, stronger effect = lower value
# [38] = locus YKL067W, strain YNK1, stronger effect = lower value
# [39] = locus YKL101W, strain HSL1, stronger effect = lower value
# [40] = locus YKL193C, strain SDS22, stronger effect = lower value
# [41] = locus YKL203C, strain TOR2, stronger effect = lower value
# [42] = locus YLR113W, strain HOG1, stronger effect = lower value
# [43] = locus YLR133W, strain CKI1, stronger effect = lower value
# [44] = locus YLR403W, strain SFP1, stronger effect = lower value
# [45] = locus YML070W, strain DAK1, stronger effect = lower value
# [46] = locus YMR001C, strain CDC5, stronger effect = lower value
# [47] = locus YMR205C, strain PFK2 (second series), stronger effect = lower value
# [48] = locus YMR277W, strain FCP1, stronger effect = lower value
# [49] = locus YNL006W, strain LST8, stronger effect = lower value
# [50] = locus YNL020C, strain ARK1, stronger effect = lower value
# [51] = locus YNL161W, strain CBK1, stronger effect = lower value
# [52] = locus YNL183C, strain NPR1, stronger effect = lower value
# [53] = locus YNL207W, strain RIO2, stronger effect = lower value
# [54] = locus YNL222W, strain SSU72, stronger effect = lower value
# [55] = locus YNL307C, strain MCK1 (second series), stronger effect = lower value
# [56] = locus YOL078W, strain AVO1, stronger effect = lower value
# [57] = locus YOL136C, strain PFK27, stronger effect = lower value
# [58] = locus YOR061W, strain CKA2, stronger effect = lower value
# [59] = locus YOR119C, strain RIO1, stronger effect = lower value
# [60] = locus YOR231W, strain MKK1, stronger effect = lower value
# [61] = locus YOR329C, strain SCD5, stronger effect = lower value
# [62] = locus YPL031C, strain PHO85, stronger effect = lower value
# [63] = locus YPL153C, strain RAD53, stronger effect = lower value
# [64] = locus YPL204W, strain HRR25, stronger effect = lower value
# [65] = locus YPL209C, strain IPL1, stronger effect = lower value
# [66] = locus YPL256C, strain CLN2, stronger effect = lower value
# [67] = locus YPR025C, strain CCL1, stronger effect = lower value
# [68] = locus YPR106W, strain ISR1, stronger effect = lower value
# [69] = locus YPR111W, strain DBF20, stronger effect = lower value
# [70] = strain NNK1, stronger effect = lower value
# [71] = strain TSCII, stronger effect = lower value
structure (smiles),measurement,setting,value
CC(=O)ON=C1c2cc([N+](=O)[O-])ccc2-c2ccc([N+](=O)[O-])cc21,normalized growth,[1],0.948
same,normalized growth,[2],0.942
same,normalized growth,[3],0.949
same,normalized growth,[4],0.939
same,normalized growth,[5],0.955
same,normalized growth,[6],0.954
same,normalized growth,[7],0.933
same,normalized growth,[8],0.963
same,normalized growth,[9],0.937
same,normalized growth,[10],0.971
same,normalized growth,[11],0.85
same,normalized growth,[12],0.953
same,normalized growth,[13],0.942
same,normalized growth,[14],0.983
same,normalized growth,[15],0.729
same,normalized growth,[16],0.793
same,normalized growth,[17],0.867
same,normalized growth,[18],0.966
same,normalized growth,[19],0.948
same,normalized growth,[20],0.935
same,normalized growth,[21],0.933
same,normalized growth,[22],0.963
same,normalized growth,[23],0.702
same,normalized growth,[24],0.793
same,normalized growth,[25],0.426 (active)
same,normalized growth,[26],0.788 (active)
same,normalized growth,[27],0.825
same,normalized growth,[28],0.796
same,normalized growth,[29],0.858
same,normalized growth,[30],0.93
same,normalized growth,[31],0.778
same,normalized growth,[32],0.917
same,normalized growth,[33],0.835
same,normalized growth,[34],0.939
same,normalized growth,[35],0.682
same,normalized growth,[36],0.76
same,normalized growth,[37],0.892
same,normalized growth,[38],0.864
same,normalized growth,[39],0.761
same,normalized growth,[40],0.945
same,normalized growth,[41],0.843
same,normalized growth,[42],0.789 (active)
same,normalized growth,[43],0.879
same,normalized growth,[44],0.776
same,normalized growth,[45],0.852
same,normalized growth,[46],0.942
same,normalized growth,[47],0.865
same,normalized growth,[48],0.936
same,normalized growth,[49],0.953
same,normalized growth,[50],0.836
same,normalized growth,[51],0.952
same,normalized growth,[52],0.745
same,normalized growth,[53],0.93
same,normalized growth,[54],0.939
same,normalized growth,[55],0.691
same,normalized growth,[56],0.95
same,normalized growth,[57],0.866
same,normalized growth,[58],0.751
same,normalized growth,[59],0.817
same,normalized growth,[60],0.848
same,normalized growth,[61],0.942
same,normalized growth,[62],0.701
same,normalized growth,[63],0.724
same,normalized growth,[64],0.749
same,normalized growth,[65],0.948
same,normalized growth,[66],0.891
same,normalized growth,[67],0.947
same,normalized growth,[68],0.964
same,normalized growth,[69],0.957
same,normalized growth,[70],0.944
same,normalized growth,[71],0.943
CCCCN(C)C(=O)c1cc([N+](=O)[O-])cc2c1-c1ccc([N+](=O)[O-])cc1C2=C(C#N)C#N,normalized growth,[1],0.984
same,normalized growth,[2],0.988
same,normalized growth,[3],0.985
same,normalized growth,[4],0.977
same,normalized growth,[5],0.979
same,normalized growth,[6],0.985
same,normalized growth,[7],0.976
same,normalized growth,[8],0.98
same,normalized growth,[9],0.974
same,normalized growth,[10],0.969
same,normalized growth,[11],0.983
same,normalized growth,[12],0.975
same,normalized growth,[13],0.98
same,normalized growth,[14],0.994
same,normalized growth,[15],0.972
same,normalized growth,[16],0.942
same,normalized growth,[17],0.984
same,normalized growth,[18],0.983
same,normalized growth,[19],0.98
same,normalized growth,[20],0.984
same,normalized growth,[21],0.961
same,normalized growth,[22],0.98
same,normalized growth,[23],0.978
same,normalized growth,[24],0.953
same,normalized growth,[25],0.944
same,normalized growth,[26],0.968
same,normalized growth,[27],0.957
same,normalized growth,[28],1.04
same,normalized growth,[29],0.976
same,normalized growth,[30],0.982
same,normalized growth,[31],0.868
same,normalized growth,[32],0.959
same,normalized growth,[33],0.988
same,normalized growth,[34],0.973
same,normalized growth,[35],0.971
same,normalized growth,[36],0.973
same,normalized growth,[37],0.98
same,normalized growth,[38],0.971
same,normalized growth,[39],0.951
same,normalized growth,[40],0.977
same,normalized growth,[41],1.01
same,normalized growth,[42],0.871
same,normalized growth,[43],0.99
same,normalized growth,[44],0.966
same,normalized growth,[45],0.94
same,normalized growth,[46],0.977
same,normalized growth,[47],0.985
same,normalized growth,[48],0.976
same,normalized growth,[49],0.983
same,normalized growth,[50],0.985
same,normalized growth,[51],0.983
same,normalized growth,[52],0.968
same,normalized growth,[53],0.979
same,normalized growth,[54],0.978
same,normalized growth,[55],0.907
same,normalized growth,[56],0.968
same,normalized growth,[57],0.941
same,normalized growth,[58],0.971
same,normalized growth,[59],1.03
same,normalized growth,[60],0.876
same,normalized growth,[61],0.99
same,normalized growth,[62],0.967
same,normalized growth,[63],0.986
same,normalized growth,[64],0.958
same,normalized growth,[65],0.986
same,normalized growth,[66],0.968
same,normalized growth,[67],0.982
same,normalized growth,[68],0.985
same,normalized growth,[69],0.993
same,normalized growth,[70],0.994
same,normalized growth,[71],0.98
